# Records with an inconclusive call do not appear. A call without a number means that no potency is given here. Unmarked numbers belong to inactive results. Calls of active or inactive are those of the source. Calls come from the whole dose curve; as a rule, active = well fitted activation curve with a large enough effect in the repeat runs; inconclusive = weak or mixed curves; inactive = flat fitted curve, though single readings scatter. Non-standard residues stand in square brackets, D forms with d. Residues, ends and D or L forms follow the SMILES beside them. *: point of attachment. Sta = CC(C)C[C@H](N)[C@@H](O)CC(=O)O; Isovaleryl = CC(C)CC(=O)*
# Assay: A CellTox Green Cytotoxicity Assay to monitor cytotoxicity in HepG2 cells - 32 hour (AID 1224883); note: nearly all actives have a fitted effect of over 50% in size
# Details: CellTox Green fluorescence; series mostly up to 76.8 µM
# Text: National Center for Advancing Translational Sciences [NCATS]
# NIH Chemical Genomics Center [NCGC]
# U.S. Environmental Protection Agency [EPA]
# National Institutes of Environmental Health Sciences [NIEHS]
# National Toxicology Program [NTP]
# Cell-based models are critical for drug discovery. Determining the natural cytotoxic effects resulting from test compounds is an essential research activity. A CellTox Green Cytotoxicity Assay to monitor cytotoxicity in real time of continues cell culture during 40 hours of the compound treatment was used to screen Tox21 10K library compounds in HepG2 cells. CellTox Green Cytotoxicity Assay is a nonlytic, homogeneous, biofluorescent method to measure cytotoxicity in cell culture after experimental manipulation. The assay system uses a proprietary asymmetric cyanine dye that is excluded from viable cells but preferentially stains the dead cell's DNA. […] Viable cells produce no appreciable increases in fluorescence. Therefore, the fluorescence signal produced by the binding interaction with dead cell DNA is proportional to cytotoxicity.
# The mixture of HepG2 cell suspension and reagents were dispensed at 600cells/6 ul/well in 1536-well tissue culture treated black solid bottom plates using a Multidrop dispenser. After the assay plates were incubated at a 37 C/5% CO2 incubator for 5 hours, 23 nL of compounds dissolved in DMSO, positive and negative controls was transferred to the assay plate by a pintool work station. The plates were incubated at 37 C for 40 hours. The fluorescence intensity were measured at 0h, 8h, 16h, 24h, 32h and 40h time points using ViewLux plate reader during compound treatment.
# Potency is the fitted concentration of half-maximal effect.
SMILES,Potency,cytotoxicity increase
CSC(=O)c1cccc2nnsc12,inactive,
Cc1ccccc1C#N,inactive,
N=C(N)N,inactive,
CC(O)CCCCn1c(=O)c2c(ncn2C)n(C)c1=O (stereo not given),inactive,
O=C(O)COc1ccc2ccccc2c1,inactive,
COc1cc(S(N)(=O)=O)cc(C(=O)O)c1OC,inactive,
CO/N=C(\C(=O)O)c1csc(NC(=O)CCl)n1,inactive,
Cc1cc(O)c(Cl)cc1C,49 µM (active),
O=C1c2ccccc2C(=O)N1CO,inactive,
CN(C)CCc1c[nH]c2ccc(CS(=O)(=O)N3CCCC3)cc12,inactive,
Cc1ccc(Br)cc1,inactive,
NNC(=O)CCCCC(=O)NN,inactive,
CCCc1ccc(O)c(OC)c1,inactive,
COC(=O)C(c1ccccc1Cl)N1CCc2sccc2C1 (stereo not given),inactive,
Cc1ccc(N)nc1,inactive,
O=C1Nc2ccccc2C1=O,inactive,
CC1=C(O)C(=O)CO1,inactive,
Nc1cc(S(=O)(=O)O)ccc1O,inactive,
CC(=O)c1ccc(O)c(C(N)=O)c1,inactive,
CCCCCC(=O)CC,inactive,

SMILES,Potency,cytotoxicity increase
CCCCS,inactive,
CCCCN=C(N)N=C(N)N,inactive,
CC(C)CC(=O)N[C@H](C(=O)N[C@H](C(=O)N[C@@H](CC(C)C)[C@@H](O)CC(=O)N[C@@H](C)C(=O)N[C@@H](CC(C)C)[C@@H](O)CC(=O)O)C(C)C)C(C)C (Isovaleryl-VV[Sta]A[Sta]-OH),inactive,
CCO/C=C1\N=C(c2ccccc2)OC1=O,inactive,
C[Si](C)(C)O[Si](O)(O)O,inactive,
Cc1ccc(OC(=O)CC(C)C)cc1,inactive,
C=C(C)C(=O)OCCCC,inactive,
CC(=O)c1ccc2ccc3ccccc3c2c1,inactive,
CCc1ncc(C)[nH]1,inactive,
CCCCCCCOC(C)=O,inactive,
C=CCn1cc[n+](C)c1,inactive,
CC(CC(=O)Cl)CC(C)(C)C (stereo not given),inactive,
CC(C)(C)OC(=O)c1ccccc1C(=O)O,inactive,
NC[C@H]1O[C@H](O[C@H]2[C@H](O)[C@@H](O[C@H]3O[C@H](CO)[C@@H](O)[C@H](N)[C@H]3O)[C@H](N)C[C@@H]2N)[C@H](N)[C@@H](O)[C@@H]1O,,-2.59% [at 15.8 µM]
CC(=O)O[C@@H]1CC2C3CCc4cc(OC(=O)c5ccccc5)ccc4C3CCC2(C)[C@H]1OC(C)=O (stereo not given in full),inactive,
O=Cc1ccc(C(=O)O)cc1,inactive,
NS(=O)(=O)c1cc2c(cc1C(F)(F)F)NCNS2(=O)=O,inactive,
C[n+]1ccccc1/C=N/O,inactive,
O=C(O)Cc1ccccc1Oc1ccc(Cl)cc1Cl,inactive,
O=C(O)/C=C(\CC(=O)O)C(=O)O,inactive,

# — PubChem BioAssay (Tox21)
